# Test results as given in ChEMBL document CHEMBL3988442, “University of Dundee, Small-Polar-MMV Screening Library” (2021).
# Among all 48,000 compounds or so, about 13,000 (27%) showed an effect of 50% or more. This is one part of the list.
# System: Wolbachia pipientis
# Test: Anti-Wolbachia Cell-Based Screen
# Type: functional
# Parameters: scale not given: in the data most compounds retested in dose-response had high values
# Settings: 5 µM
row,SMILES,Percent Effect [%]
1,COCCN(Cc1ccc(F)cc1Cl)C(=O)c1ccc(=O)[nH]n1,-1.923
2,Cc1ncc(C)c(N2Cc3cnn(Cc4ccc(F)cc4)c3C2)n1,15.3
3,CC(CNC(=O)c1cnccn1)Oc1cccc(Br)c1 (centres undefined),-3.895
4,CN(C)C(=O)CN1CCOCC2(C1)CN(c1ncc(F)cn1)CCO2.O=C(O)C(F)(F)F (centres undefined),98.39
5,CCc1nnsc1C(=O)N1CCCN(Cc2nccn2C)CC1,-3.239
6,Cc1cc(C(F)F)nn1C(C)C(=O)NCc1nccn1C (centres undefined),129.1
7,CCNC(=O)C1CCN(Cc2ccc(C(=O)Nc3cnns3)cc2)C1 (centres undefined),106
8,Cc1cnn(Cc2cc(F)ccc2F)c1NC(=O)CNC(=O)C1CC1,-28.4
9,Cc1cc(C2CCCN(C(=O)COc3ccccc3F)C2)n[nH]1 (centres undefined),-9.054
10,Cn1cc(C(NCc2ccc(F)cc2)c2cccc(F)c2)cn1 (centres undefined),-2.157
11,Cc1nc(C(=O)N(Cc2c(C)nn(C)c2C)C(C)C)cs1,0.2586
12,CNC(=O)N1CCOC(C)(c2cnn(C)c2)C1 (centres undefined),-1.831
13,Cc1nc(NCc2noc(C3CCCO3)n2)c2ccsc2n1 (centres undefined),190.8
14,Cc1noc(C)c1-c1cccc(C2CN(S(=O)(=O)N(C)C)CCO2)n1 (centres undefined),137.9
15,NC1CCCN(Cc2cccc(C(F)(F)F)c2)C1=O (centres undefined),110.9
16,Cc1nccn1CCC1CCCCN1Cc1ccncc1 (centres undefined),6.487
17,NC(=O)CN1CCCC(C(=O)N2CCC(O)(Cc3ccccc3)CC2)C1 (centres undefined),12.2
18,Cc1c(C(=O)NC2CCCOC2)nnn1-c1ccc(Cl)cc1F (centres undefined),-27.09
19,CCS(=O)(=O)NCCCNC(=O)N(C)C(C)c1ccccn1 (centres undefined),-6.07
20,Cc1ccc(SCCN(C)C(=O)c2cn(CCN)nn2)cc1,1.127
21,Cc1nc(N2CCCCC2)ncc1-c1cc(O)[nH]n1,24.53
22,CCCc1cc(NCc2nc(COC)no2)n2nccc2n1,-5.978
23,Cc1ccc(NC(=O)N2CCOC(C)(c3cnn(C)c3)C2)c(C)c1 (centres undefined),16.86
24,COc1ccc([C@@H]2CN(c3cc(OC)nc(N)n3)C[C@H]2N(C)C)cc1,-18.13
25,CCCNC(=O)NCc1ccccc1NS(=O)(=O)c1ccccc1,1.164

row,SMILES,Percent Effect [%]
1,CCO[C@@H]1CC[C@H]2[C@H]1OCCN2Cc1ccc(F)cc1,96.26
2,Cc1cc(NC(=O)CN(C)C2CCCN(c3cccnn3)C2)n(C)n1 (centres undefined),-4.115
3,COCCc1noc(CN2CCCC2Cn2nc(C)nc2C)n1 (centres undefined),103.9
4,CC(C)NC(=O)c1ccc2c(c1)C(c1nc[nH]n1)CN2S(C)(=O)=O (centres undefined),2.921
5,COc1ncccc1NC(=O)C1CCN(S(C)(=O)=O)CC1,9.079
6,O=C(NCCc1cc2nc(-c3ccncc3)ccn2n1)C1CCOCC1,126.4
7,CCc1cccc(N2CCC(NC(=O)c3cc[nH]n3)CC2)c1,15.39
8,c1cnc(Nc2cc(CCC3CCNCC3)ccn2)cn1,61.48
9,CC(Cn1cncc1-c1cnn(C2CCCCC2)c1)N1CCCCC1.Cl (centres undefined),109.8
10,N#Cc1ccc(N2CCCN(CC(=O)N3CCOCC3)CC2)cc1,-7.861
11,NC(=O)CSc1nnc2[nH]c(=O)c3c(n12)CCCC3,2.529
12,CN(C)Cc1nn(C)c2c1CN(S(=O)(=O)c1ccccc1F)C2,3.844
13,c1csc(CN2CC[C@H]3O[C@@H](COCC4CC4)CC[C@H]32)c1,-24.01
14,O=C(O)C(F)(F)F.O=S(=O)(N[C@@H]1CCO[C@]2(CCN(CC3CCOCC3)C2)C1)C1CC1,-3.129
15,N[C@@H](C(=O)N1CCN(c2ccccc2Cl)C(=O)C1)c1ccccc1,1.545
16,O=C(c1cccnc1-n1cncn1)N1CCN(CC2CC2)CC1,-14.6
17,CO[C@H]1CN(Cc2ccccc2F)[C@@H]2CCCO[C@H]12,2.761
18,O=C(O)C(F)(F)F.O=C(O)C(F)(F)F.O=C1COC2(CCN(Cc3ccncc3)CC2)CN1c1ccccc1,106.6
19,Cc1nn(-c2ccccc2)c(C)c1CNC1CCc2ncnn2C1 (centres undefined),1.377
20,CC(=O)NC[C@]1(O)CCN(C(=O)c2ccc(C)c(F)c2)C[C@H]1O,111.8
21,COCCNc1c(-c2ccc(Cl)cc2)c(=O)c1=O,106.9
22,O=C(COc1ccc2c(c1)CCC2)N1CCCC(n2cccn2)C1 (centres undefined),22.49
23,Cc1ncsc1CCN(C)Cc1cc2n(n1)CCN(Cc1ccco1)C2,0.12
24,CN1CCC(C(=O)N2CCC(=Cc3cccc(F)c3)CC2)CC1=O (centres undefined),-1.128
25,Cc1cc2[nH]c(CN3CCOC(Cc4ccccc4)C3)cc(=O)n2n1 (centres undefined),-6.493

row,SMILES,Percent Effect [%]
1,CNC(=O)COc1ccccc1CNC1CCc2nc(C)nn2C1 (centres undefined),-0.6489
2,O=C(C1CCCCN1Cc1nc(-c2ccco2)no1)N1CCCC1 (centres undefined),-6.382
3,CC(C)OCC(=O)N1CCC(c2ncncc2-c2ccnc(N)c2)C1 (centres undefined),123.4
4,CN(C)CCNC(=O)c1ccc(OC2CCN(S(C)(=O)=O)CC2)c(Cl)c1,-4.841
5,Cc1nc(CN2CCCC(NCc3ccc4c(c3)CCO4)C2)no1 (centres undefined),109.8
6,Cc1nnsc1CN(C)C(=O)c1ccc(CSc2nnc[nH]2)o1,17.62
7,NC(=O)C1(CNCc2csc(-c3cccs3)n2)CCOCC1,-0.8866
8,Cc1cc(C)c(C(=O)N[C@H](C(N)=O)c2ccccc2)c(=O)[nH]1,4.18
9,Cc1nn(C)c(C)c1C1CCCN1Cc1nc(-c2ccco2)oc1C (centres undefined),-2.901
10,CCN(C)c1ncnc2c1CCN(c1ccc(C)nn1)CC2,88.89
11,Cc1nn(Cc2ccc(C(=O)NCCCN3CCCC3=O)o2)c(C)c1Br,118.7
12,CCOc1ccnc(N2CCN(C(=O)CCc3cnn(C)c3)CC2)n1,-13.21
13,Cc1cccc(N(CCC(N)=O)CC(=O)NC2CCCC2)c1,-5.461
14,Cc1cnn(CC2CCCN2Cc2ncc(-c3ccccc3)o2)c1 (centres undefined),-2.575
15,CCN(CC)C1COc2c(cc(Br)c(C)c2C)C1=O (centres undefined),131.7
16,Cc1ccc2cc(C(=O)N3CCS(=O)(=O)CC3)[nH]c2c1,-4.814
17,CC(=O)N1CCC[C@H]1C(=O)NCCOc1cccc(Cl)c1,1.208
18,CCc1nc(C2CCCN(C(=O)NCCOC)C2)no1 (centres undefined),110.5
19,Nc1ccnc(N2CCC(Cc3ccccc3Cl)(C(=O)O)CC2)n1,5.255
20,CC(C)c1nc(C2CCCN(c3ncccn3)C2)no1 (centres undefined),10.51
21,O=C(O)CC1COCCN1C(=O)C1(c2ccc(Cl)cc2)CCC1 (centres undefined),14.34
22,CC(C)OCCN1CCN(C(=O)c2cc(-n3cccn3)ccn2)CC1,-9.064
23,CCC(C)CS(=O)(=O)NCCc1csc(N2CCCC2)n1 (centres undefined),-21.99
24,Cc1cc(C)n(CCNCc2cc(-c3ccc(F)cc3)c[nH]c2=O)n1,135.5
